Here are results for 59 molecules from PubChem BioAssay AID1224921 (Broad Institute, 2016).

Hit rate of the full screen: of about 1,400 compounds, about 350 (25%) were called active. Inconclusive results (about 2%) are left out. Not all results are given here. Measured potencies and affinities stand elsewhere. A number with no mark means an inactive call. How the calls were made is not given here.

This assay can be described thus: C. difficile growth inhibition, confirmation, 4-point retest (AID 1224921).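 Further: plate controls were DMSO wells for no effect and levofloxacin 16 µg/mL wells for full effect.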 Conditions: Clostridioides difficile clinical isolate growth, OD600, 24 h, active compounds read low; at 30 µM unless noted.
With `COCC(=O)N1[C@@H]2c3ccc(-c4ccncc4)c(=O)n3C[C@@H]2[C@@H](CO)[C@@H]1C(=O)Nc1ccccc1`, the max activity is -4.68% [at 0.5 µM].
For `C[C@H](NC(=O)C[C@@H]1C[C@@H]2c3cc(NC(=O)NC4CCCCC4)ccc3O[C@@H]2[C@H](CO)O1)c1ccccc1` the value was -12.5% [at 1.95 µM].
For `C[C@H](CO)N1C[C@H](C)[C@@H](CN(C)Cc2ccc(C(F)(F)F)cc2)Oc2ccc(N(C)C)cc2CC1=O` the value was 14% [at 8 µM].
The result for `C[C@H](CO)N1C[C@H](C)[C@@H](CN(C)Cc2ccccc2)Oc2ccc(N(C)C)cc2CC1=O` reads 18.1%; that for `C[C@@H]1CN([C@@H](C)CO)C(=O)Cc2cc(N(C)C)ccc2O[C@@H]1CN(C)Cc1ccc(Oc2ccccc2)cc1`, 32.7%; that for `C[C@@H]1CN([C@H](C)CO)C(=O)Cc2cc(N(C)C)ccc2O[C@@H]1CN(C)Cc1ccc(Oc2ccccc2)cc1`, 27.6% [at 35 µM].
Regarding `C[C@@H]1CN([C@@H](C)CO)C(=O)Cc2cc(NC(=O)C3CC3)ccc2O[C@@H]1CN(C)Cc1ccc(Oc2ccccc2)cc1`, the max activity is 32.9%.
The result for `C[C@@H]1CN([C@H](C)CO)C(=O)Cc2cc(N(C)C)ccc2O[C@@H]1CN(C)Cc1ccc(-c2ccccc2)cc1` reads 13.4% [at 8 µM]; that for `C[C@@H]1CN([C@H](C)CO)S(=O)(=O)c2ccc(C#Cc3ccccc3)cc2O[C@H]1CN(C)C(=O)Nc1ccccc1`, 8.1% [at 8 µM]; that for `C[C@H](CO)N1C[C@H](C)[C@@H](CN(C)CC2CC2)Oc2cc(-c3ccc(F)cc3)ccc2S1(=O)=O`, 38%.
The result for `CN(C)CC(=O)N1[C@@H](C#N)[C@H](c2ccc(C#CC3CCCCC3)cc2)[C@@H]1CO` reads 22.7% [at 8 µM]; that for `CN(C)CC(=O)N1[C@H](C#N)[C@H](c2ccc(C#CC3CCCCC3)cc2)[C@@H]1CO`, 14.2% [at 8 µM]; that for `N#C[C@H]1[C@@H](c2ccc(C#CC3CCCC3)cc2)[C@@H](CO)N1S(=O)(=O)Cc1ccccc1`, 29.9% [at 8 µM].
The result for `N#C[C@H]1[C@@H](c2ccc(C#CC3CCCCC3)cc2)[C@@H](CO)N1S(=O)(=O)c1ccccc1` reads 31.9% [at 8 µM].
Turning to `Cc1ccccc1S(=O)(=O)N1[C@H](C#N)[C@@H](c2ccc(C#CC3CC3)cc2)[C@@H]1CO`, the max activity was 26.6% [at 7.5 µM].
The result for `CCCC#Cc1ccc([C@H]2[C@@H](CO)N(C(=O)C3CCCCC3)[C@H]2C#N)cc1` reads 25.3% [at 8 µM].
The result for `CCCC(=O)Nc1ccc2c(c1)C(=O)N(C)C[C@@H](OC)[C@H](C)CN(CC1CCOCC1)[C@H](C)CO2` reads -10.1%; that for `CCC(=O)N[C@@H]1C=C[C@H](CC(=O)OC)O[C@H]1CO`, -12.4%.
As for `CN1CCN(C(=O)C[C@H]2C[C@H]3c4cc(NC(=O)Cc5ccncc5)ccc4O[C@H]3[C@H](CO)O2)CC1`, the max activity is 13.8%.
For `C[C@H](CO)N1C[C@H](C)[C@H](CN(C)Cc2ccc(C(F)(F)F)cc2)OCCCC[C@H](C)Oc2ccc(NC(=O)CCCN(C)C)cc2C1=O` the value was 31.1%; for `C[C@@H]1CN([C@@H](C)CO)C(=O)c2cc(/C=C/c3ccccc3)cnc2O[C@H]1CN(C)C(=O)NC1CCCCC1`, -30.5% [at 8 µM].
For `CCCN1C[C@@H](C)[C@H](OC)CN(C)C(=O)c2cc(NC(=O)COC)ccc2OC[C@@H]1C` the value was 15%; for `COc1cccc(S(=O)(=O)Nc2ccc3c(c2)[C@@H]2C[C@H](CC(=O)NC4CCCCC4)O[C@H](CO)[C@@H]2O3)c1`, 27.9%; for `COc1ccccc1CNC(=O)C[C@H]1C[C@@H]2c3cc(NC(=O)Nc4ccc(C(F)(F)F)cc4)ccc3O[C@@H]2[C@H](CO)O1`, 28%.
The result for `COc1ccccc1CNC(=O)C[C@@H]1C[C@@H]2c3cc(NC(=O)Nc4ccc(C(F)(F)F)cc4)ccc3O[C@@H]2[C@H](CO)O1` reads 28.8%; that for `COc1ccccc1CNC(=O)C[C@H]1C[C@H]2c3cc(NC(=O)Nc4ccc(C(F)(F)F)cc4)ccc3O[C@H]2[C@@H](CO)O1`, 26.5%.
As to `CCCN1C[C@H](C)[C@H](OC)CN(C)C(=O)c2cc(NC(=O)c3cccc(F)c3)ccc2OC[C@H]1C`, the max activity was 8.18% [at 8 µM].
As to `C[C@@H]1CN([C@H](C)CO)C(=O)c2ccccc2-c2ccccc2CO[C@H]1CN(C)C(=O)[C@H](C)c1ccccc1`, the max activity is 15.9%.
For `CC(C)CC#Cc1ccc2c(c1)O[C@@H](CN(C)CC1CCOCC1)[C@H](C)CN([C@H](C)CO)S2(=O)=O` the value was 29%.
On to `C[C@@H]1CN([C@H](C)CO)C(=O)Cc2cc(NC(=O)C3CC3)ccc2O[C@@H]1CN(C)Cc1ccc(Oc2ccccc2)cc1`, for which the max activity was 25.1%.
For `COc1ccccc1C#Cc1ccc2c(c1)O[C@H](CN(C)Cc1cccnc1)[C@@H](C)CN([C@@H](C)CO)S2(=O)=O` the value was 53.8%; for `CCS(=O)(=O)Nc1ccc2c(c1)C(=O)N(C)C[C@H](OC)[C@@H](C)CN(CC1CCCC1)[C@@H](C)CO2`, -15.1% [at 8 µM]; for `C[C@@H]1CN([C@@H](C)CO)S(=O)(=O)c2ccc(C#CC3CCCCC3)cc2O[C@@H]1CN(C)Cc1cccnc1`, 69.7%.
Consider `C[C@@H]1CN([C@H](C)CO)S(=O)(=O)c2ccc(-c3ccccc3)cc2O[C@H]1CN(C)Cc1ccncc1`, for which the max activity was 33.9%.
For `COc1ccccc1C#Cc1ccc2c(c1)O[C@@H](CN(C)Cc1cccnc1)[C@H](C)CN([C@@H](C)CO)S2(=O)=O`, the max activity was 26.4%.
The result for `CC(C)C#Cc1ccc([C@@H]2[C@@H](C#N)N(C(=O)C3CCC3)[C@H]2CO)cc1` reads 32.2% [at 8 µM].
For `C[C@@H]1CN([C@@H](C)CO)S(=O)(=O)c2ccc(C3=CCCCC3)cc2O[C@H]1CN(C)Cc1ccncc1` the value was 29.4%; for `CCCC#Cc1ccc2c(c1)O[C@H](CN(C)Cc1ccncc1)[C@@H](C)CN([C@H](C)CO)S2(=O)=O`, 11.6%.
Consider `COCC(=O)Nc1ccc2c(c1)OC[C@H](C)N(Cc1cncnc1)C[C@@H](C)[C@@H](OC)CN(C)C2=O`, for which the max activity was -11.6%.
The result for `O=C(Nc1cc(F)ccc1F)N[C@H]1CC[C@@H](CC(=O)N2CCc3ccccc3C2)O[C@H]1CO` reads -5.46% [at 0.5 µM]; that for `O=C(C[C@H]1C=C[C@@H](NC(=O)c2ccccn2)[C@H](CO)O1)NCc1cc(F)cc(F)c1`, 7.65%; that for `CO[C@H]1CN(C)C(=O)c2cc(NC(=O)c3ccccc3)ccc2OC[C@H](C)N(CC2CC2)C[C@H]1C`, -5.21% [at 8 µM].
The result for `O=C(Nc1cc(F)ccc1F)N[C@@H]1CC[C@H](CC(=O)N2CCc3ccccc3C2)O[C@@H]1CO` reads 29.6%; that for `CCCC#Cc1ccc2c(c1)O[C@H](CN(C)Cc1cccnc1)[C@@H](C)CN([C@H](C)CO)S2(=O)=O`, 41%.
For `CO[C@H]1CN(C)C(=O)c2cc(NC(C)=O)ccc2OC[C@H](C)N(Cc2nccs2)C[C@H]1C` the value was 16%; for `O=C1O[C@@H](c2ccccc2)[C@@H](c2ccccc2)N2[C@@H](c3ccc(O)cc3)[C@]3(C(=O)Nc4ccc(C#CC5=CCCCC5)cc43)[C@@H](C(=O)O)[C@H]12`, 28.7% [at 8 µM].
Take `CCCNC(=O)N[C@@H]1C=C[C@@H](CC(=O)N2CCN(C)CC2)O[C@H]1CO`: the max activity is -11.4%.
The result for `Cc1noc(C)c1NC(=O)N[C@H]1CC[C@H](CC(=O)Nc2ccc(-c3ccccc3)cc2)O[C@H]1CO` reads 16%.
For `CCCC(=O)Nc1ccc2c(c1)C(=O)N(C)[C@H]1CC[C@@H](CC(=O)OC)O[C@@H]1CO2` the value was -11% [at 0.5 µM]; for `Cc1ccc(-c2ccc3c(c2)O[C@@H](CN(C)Cc2cccnc2)[C@H](C)CN([C@H](C)CO)S3(=O)=O)cc1`, 16.8%.
For `NC(=O)[C@H]1[C@@H]2C(=O)O[C@@H](c3ccccc3)[C@@H](c3ccccc3)N2[C@@H](c2ccc(O)cc2)[C@]12C(=O)Nc1ccc(C#CC3(O)CCCCCC3)cc12` the value was 32.1%.
`C[C@H]1CN([C@@H](C)CO)S(=O)(=O)c2ccc(C#CC3(O)CCCC3)cc2O[C@H]1CN(C)C(=O)Nc1ccc(F)cc1`: the max activity is 15.4% [at 8 µM].
The result for `C[C@H](CO)N1C[C@H](C)[C@@H](CN(C)Cc2ccc(Cl)c(Cl)c2)Oc2ccc(NS(=O)(=O)c3ccccc3)cc2CC1=O` reads 28.2%.
For `CO[C@@H]1CN(C)C(=O)c2cc(NC(=O)c3ccc(Oc4ccccc4)cc3)ccc2OC[C@H](C)NC[C@H]1C` the value was -11.3% [at 0.5 µM]; for `CC(C)CC#Cc1ccc2c(c1)O[C@@H](CN(C)Cc1ccncc1)[C@@H](C)CN([C@H](C)CO)S2(=O)=O`, 7.2% [at 0.5 µM]; for `O=C(C[C@@H]1CC[C@@H](NC(=O)CCN2CCCCC2)[C@@H](CO)O1)Nc1nccs1`, -8.84% [at 1.95 µM].
For `CCS(=O)(=O)Nc1ccc2c(c1)C(=O)N(C)C[C@H](OC)[C@@H](C)CN(C(C)=O)[C@H](C)CO2` the value was 8.06%; for `CO[C@@H]1CN(C)C(=O)c2cc(NC(=O)c3ccc(-c4ccccc4)cc3)ccc2OC[C@H](C)NC[C@H]1C`, 10.1% [at 1.95 µM]; for `CCc1cnc(N2[C@H](CO)[C@@H](c3ccc(C4=CCCCC4)cc3)[C@@H]2C#N)s1`, 36.5% [at 0.5 µM].
